# CHT PAM – allosterically activates the human high affinity choline transporter | B-score at 10 µM | hit rate 0.49% among 310,000 | CHT-expressing cells, membrane potential dye, choline EC20; stronger effect = higher value; LV-AA mutant CHT in HEK293 cells;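 active = initial fluorescence not abnormally high and integrated response B-score, plate-corrected, over 3 SD above library mean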
# Target sequence (Q9GZV3 whole entry, looked up): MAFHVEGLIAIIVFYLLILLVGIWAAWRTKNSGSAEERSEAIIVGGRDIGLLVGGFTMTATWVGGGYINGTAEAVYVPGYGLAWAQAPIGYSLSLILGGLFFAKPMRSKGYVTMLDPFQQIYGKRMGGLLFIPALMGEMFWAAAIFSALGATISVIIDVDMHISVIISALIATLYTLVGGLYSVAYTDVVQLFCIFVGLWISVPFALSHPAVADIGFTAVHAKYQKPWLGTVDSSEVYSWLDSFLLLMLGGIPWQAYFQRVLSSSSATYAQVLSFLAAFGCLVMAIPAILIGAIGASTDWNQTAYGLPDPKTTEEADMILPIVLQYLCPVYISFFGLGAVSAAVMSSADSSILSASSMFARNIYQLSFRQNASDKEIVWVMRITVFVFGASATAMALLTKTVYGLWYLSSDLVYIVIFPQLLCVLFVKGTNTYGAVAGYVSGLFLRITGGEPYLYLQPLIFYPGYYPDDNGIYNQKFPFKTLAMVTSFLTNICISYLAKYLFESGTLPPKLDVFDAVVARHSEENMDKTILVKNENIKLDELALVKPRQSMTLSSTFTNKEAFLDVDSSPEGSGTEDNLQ
# NALP1 inh – blocks the NALP1 inflammasome reconstituted in yeast; S. cerevisiae NALP1/ASC/caspase-1 growth, X-gal OD620, 72 h; inhibition, % at 10 µM; hit rate 0.61% among 280,000; AID 2071; in the data active = inhibition mostly above about 24%, no sharp cut-off; inactive = mostly below about 32%
# CHT block – inhibits the human high affinity choline transporter; CHT-expressing cells, membrane potential dye, choline response; stronger effect = lower value; B-score at 10 µM; hit rate 0.86% among 310,000;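 active = B-score over 3 SD under the library average, and starting fluorescence ratio not unusually high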;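 also: choline stimulus applied at its EC90 after an EC20 pre-addition; B-score computed on integrated fluorescence ratio after choline addition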
# NALP3 yeast inh – NALP3 inhibition in yeast. Yeast reconstituted NLRP3/ASC/caspase-1, beta-gal luminescence, 24 h. hit rate 0.39% among 330,000. inhibition, % at 10 µM;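 active = inhibition of 50% or more; inactive = inhibition below 50%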
# Mot1-301 SUMO – blocks SUMOylation pathway, rescuing yeast Mot1-301 growth; growth rescue, % at 18.8 µM; hit rate 1% among 320,000; S. cerevisiae Mot1-301 growth rescue, ATP luminescence, 38.5C; percent above DMSO median, 100 means doubled;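 active = every valid replicate shows activation above 250% relative to neutral control wells; inactive = the rest, any valid replicate at or below 250%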
# Bfl-1 A1 inh – inhibitors of the anti-apoptotic protein A1, read as caspase activation; MEF A1-2A-BIM cells, Caspase-Glo 3/7 luminescence, 3 h; percent of clofoctol response, vehicle zero; caspase activation, % (test concentration not listed); hit rate 0.066% among 330,000;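 active = over half of replicate activation scores above 10%, or exactly half above 10 with the replicate mean above 10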
# CHT block conf – confirmation of human choline transporter CHT inhibitors; shares compounds with CHT block; CHT-expressing cells, choline membrane potential dye; LV-to-AA substituted CHT, HEK293 cells; CHT activity remaining % of control (stronger effect = lower value), % at 10 µM; hit rate 70% among 2,400;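 active = choline transporter activity left, mean of duplicates at 10 µM, below buffer-only control mean minus 3 SD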;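 also: depolarization triggered by choline at its EC90 following an EC20 pre-addition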
# HEK293 CHT ctr – CHT inhibitor counter-screen hit in parental HEK293 cells. membrane potential dye, choline response; active = decrease or increase beyond buffer ±3SD. shares compounds with CHT block. hit rate 4% among 2,400. membrane potential ratio readout (active if shifted either direction beyond buffer ±3SD; no single direction) at 10 µM;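 also: parental cells lack the transporter so any hit is non-specific; ratio is peak minus trough fluorescence over baseline after EC90 choline challenge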
# A number is an active result; n = inactive; x = not tested or not shown. Sampled rows, rich in hits. Any-hit rate of the full collection: about 3%.
SMILES,CHT PAM,NALP1 inh,CHT block,NALP3 yeast inh,Mot1-301 SUMO,Bfl-1 A1 inh,CHT block conf,HEK293 CHT ctr
CC(CCc1ccccc1)NCc1cccc2ccccc12 (configuration not stated),n,n,n,n,n,n,x,x
COc1ccc(CCC(=O)NNC(=O)Nc2cccc(Cl)c2)cc1,n,n,n,n,n,n,x,x
CCCC(=O)NC(=S)Nc1cccc(NC(=O)c2ccccc2Cl)c1,n,n,-12.5,n,n,n,14.3%,n
COc1ccc(CCNC(=O)C(C)c2ccc([N+](=O)[O-])cc2)cc1 (configuration not stated),n,n,-5.5,n,n,n,n,n
Cc1ccc(C(=O)Nc2ccc(S(=O)(=O)NC3=NCCCCC3)cc2)c(C)c1,n,x,-5.92,n,n,n,19.3%,n
COc1cc(OC)cc(C(=O)Nc2nnc(SCC(=O)NCc3ccco3)s2)c1,n,n,n,n,n,n,x,x
CCN(Cc1ccncc1)C(=O)c1cc(COc2ccc(F)cc2Cl)on1,n,n,-5.7,n,n,n,48.9%,n
Cc1ccc(NC(=S)Nc2cccc3cnccc23)cc1C,n,n,-5.89,n,n,n,54.1%,n
CC(=O)c1sc(-c2ccc(F)cc2)cc1NS(=O)(=O)c1ccc(C)cc1,n,n,n,n,n,n,x,x
O=S(=O)(NC1CCN(Cc2ccccc2)CC1)c1ccc2ccccc2c1,n,n,-5.7,n,322,n,n,n
CCOc1cc(/C=C2\N=C(SC)SC2=O)cc([N+](=O)[O-])c1OC(C)=O,n,n,-5.2,n,n,n,65%,n
CCCCn1c(=O)n(Cc2cccc(F)c2)c(=O)c2c1ncn2Cc1ccco1,n,n,-12,n,n,n,53%,n
COc1ccc(C2Nc3ccccc3C(=O)N2c2ccc(C)cc2)cc1Cn1cc([N+](=O)[O-])cn1 (configuration not stated),n,n,n,n,n,n,x,x
Cc1cc(=O)oc2cc(OC(C)C(=O)NC3(C#N)CCCCC3)ccc12 (configuration not stated),x,x,x,n,n,n,x,x
Cc1cc(C)c2nc(N3CCCN(C(=O)c4cnccn4)CC3)c(C#N)cc2c1,n,n,-5.2,n,n,n,37.8%,n
CCCNC(=O)N1CCCC(C(=O)c2cccc(Cl)c2)C1 (configuration not stated),n,n,-5.2,n,n,n,60%,n
CS(=O)(=O)N(CC(O)Cn1c2ccccc2c2ccccc21)c1ccccc1 (configuration not stated),n,n,n,n,n,n,n,n
COc1ccc(CN(C(=O)c2ccco2)c2ccccc2)cc1,n,n,-5,n,n,n,n,n
Nc1c(C(=O)NCCN2CCOCC2)c2nc3ccccc3nc2n1CCc1ccccc1,n,n,n,n,n,n,x,x
O=C(NCc1cccnc1)c1ccc(Cl)c(S(=O)(=O)Nc2ccccc2C(=O)NCc2cccnc2)c1,n,n,n,n,n,n,x,x
Cc1[nH]n(-c2ccccc2)c(=O)c1N=Nc1cccc(C(=O)O)c1,n,n,n,n,n,n,x,x
CCC(Oc1ccccc1)C(=O)Nc1nnc(C(F)(F)F)s1 (configuration not stated),n,n,-5.1,n,n,n,n,n
Cc1ccc(S(=O)(=O)Nc2nc3ccccc3nc2NCc2ccco2)cc1C,n,n,-5.03,n,n,n,n,n
Brc1ccccc1/C=N/Nc1ccccn1,n,n,n,n,n,n,x,x
COc1ccc(CCC(=O)Nc2nnc(C(F)(F)F)s2)cc1,n,n,n,n,n,n,x,x
SMILES,CHT PAM,NALP1 inh,CHT block,NALP3 yeast inh,Mot1-301 SUMO,Bfl-1 A1 inh,CHT block conf,HEK293 CHT ctr
O=C(CNC(=O)c1cccs1)N=Nc1c(O)[nH]c2ccc([N+](=O)[O-])cc12,n,n,n,n,n,n,x,x
COc1cc(Br)ccc1NC(=O)c1ccccc1-c1ccccc1C(=O)O,n,x,-5.4,n,n,n,n,n
CCCn1c(=O)c(C(=O)NCc2ccccn2)c(O)c2ccccc21,n,n,-5.7,n,n,n,n,n
c1ccc(Sc2ncnc3ccccc23)cc1,n,x,-4.96,n,n,n,n,n
O=C(NCc1ccc2c(c1)OCO2)c1ccc(CSCc2ccc(Cl)cc2)o1,n,n,n,n,x,n,x,x
O=C(NNC(=S)NC1CCCCC1)c1ccccc1O,n,n,-5,n,n,n,53%,n
Cc1cc(NS(=O)(=O)c2c(C(=O)N3CCOCC3)c(C)n(C)c2C)ccc1Br,n,n,n,n,n,n,x,x
CN1CCN(S(=O)(=O)c2ccc(NC(=O)Nc3cccc(Cl)c3)cc2)CC1,n,n,-8.1,n,n,n,29%,n
CC(=O)OC1CC2(C)/C(=N\O)CCC2C2CCc3cc(O)ccc3C12 (configuration not stated),n,n,-11,n,n,n,3.2%,n
Cc1ccc2nsnc2c1S(=O)(=O)N1CCN(CCc2ccccc2)CC1,n,n,-11,n,n,n,41%,n
CCc1ccc(S(=O)(=O)NCc2cn3cccc(C)c3n2)s1,n,n,-5.4,n,n,n,45%,n
COc1ccc(S(=O)(=O)N(C)C)cc1NC(=O)c1ccc(OCC(=O)N2CCOCC2)c(OC)c1,n,x,n,n,n,n,x,x
COc1ccc(CN(C)S(=O)(=O)c2nnc(NC(=O)c3cccc(C)c3)s2)cc1OC,n,n,n,n,n,n,x,x
CC1CCCCC1NC(=S)Nc1ccc(SC(F)F)cc1 (configuration not stated),n,n,-5.5,n,n,n,66%,n
O=c1ccc2c([nH]1)CCCCCCCCCC2,n,n,n,n,n,n,x,x
COc1ccc(CCC2(C)NC(=O)N(C(C)C(=O)N3c4ccccc4CC3C)C2=O)cc1 (configuration not stated),x,x,x,n,n,n,x,x
COc1ccc(C(=O)NCCN2CCOCC2)cc1S(=O)(=O)Nc1ccc(C)cc1,x,x,x,n,n,n,x,x
Cc1ccc(-c2csc3ncnc(N4CCN(C)CC4)c23)cc1C,n,n,-11,n,n,n,48%,n
O=C(Nc1ccccc1)c1cn(CCBr)cn1,n,x,n,n,n,n,x,x
Cc1cc(C)n2nc(SCc3cccc(S(=O)(=O)N(C)C)c3)nc2n1,n,n,-5.3,n,n,n,68%,n
CC(=O)Nc1ccc(NC(=O)C(C)OC(=O)c2cccc(S(=O)(=O)N3CCCC3)c2)cc1 (configuration not stated),n,x,n,n,n,n,x,x
CCOC(=O)c1nc(NNC(=O)c2ccc([N+](=O)[O-])cc2)sc1C,n,n,-9.9,n,n,n,54%,n
O=C(NC(=S)NC1C2CC3CC(C2)CC1C3)c1ccccc1 (configuration not stated),n,n,n,n,n,n,x,x
Cc1cc(C)n(CCNC(=O)CC2C(=O)NCCN2Cc2ccccc2C(F)(F)F)n1 (configuration not stated),n,n,-6.4,n,n,n,n,n

# Assay outcomes from PubChem BioAssay.
